Assay results published in PubChem BioAssay (EPA / NIEHS).
Calls of active or inactive are those of the source. The calls were made as follows: active = hit-call score of the fitted dose curve at least 0.9, where 1 is the maximum; inactive = score below 0.9.

Legend:
Conditions in all cases: mRNA level, 48 h; actives raise or lower the signal
[1] = read-out: growth arrest and DNA damage 45 (GADD45B), GADD45B (gene 4616); assay: LTEA_HepaRG_GADD45B: Life Technologies and Expression Analysis (LTEA) Assay for growth arrest and DNA damage 45 (GADD45B) using HepaRG (AID 2283461)
Method in brief: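 Transcript level quantified by Fluidigm TaqMan qRT-PCR with three housekeeping genes for normalization, analyzed for up- or down-regulation against 0.5% DMSO. HepaRG cultures dosed 48 h at eight half-log concentrations up to 100 uM, duplicates.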

[2] = read-out: ABC Transporter (ABCC3), ABCC3 (gene 8714); assay: LTEA_HepaRG_ABCC3: Life Technologies and Expression Analysis (LTEA) Assay for ABC Transporter (ABCC3) using HepaRG (AID 2283462)
Method in brief: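 Transcript level by TaqMan qRT-PCR, normalised to three housekeeping genes, fitted in both directions relative to vehicle. Chemicals tested in duplicate at eight half-log concentrations up to 100 uM for 48 h on HepaRG cells (0.5% DMSO).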

[3] = read-out: ABC Transporter (ABCB11), ABCB11 (gene 8647); assay: LTEA_HepaRG_ABCB11: Life Technologies and Expression Analysis (LTEA) Assay for ABC Transporter (ABCB11) using HepaRG (AID 2283463)
Method in brief: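 Differentiated human HepaRG cells in serum-free induction medium, dosed in duplicate for 48 h. Eight-point half-log series from 100 uM in 0.5% DMSO; ABCB11 mRNA by qRT-PCR, normalized to ACTB, GAPDH, POLR2A, fitted bidirectionally versus DMSO.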

[4] = read-out: ABC Transporter (ABCC2), ABCC2 (gene 1244); assay: LTEA_HepaRG_ABCC2: Life Technologies and Expression Analysis (LTEA) Assay for ABC Transporter (ABCC2) using HepaRG (AID 2283464)
Method in brief: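 Endpoint is ABCC2 transcript level from qRT-PCR, normalized to three housekeeping genes and fitted bidirectionally relative to DMSO. Human HepaRG cells received test chemical for 48 h at up to 100 uM (8 points, half-log steps, 0.5% DMSO), duplicate wells.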

[5] = read-out: Broad substrate specificity ATP-binding cassette transporter ABCG2 (Homo sapiens) (UniProt Q9UNQ0); assay: LTEA_HepaRG_ABCG2: Life Technologies and Expression Analysis (LTEA) Assay for ABC Transporter (ABCG2) using HepaRG (AID 2283465)
Method in brief: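 Differentiated HepaRG cells were exposed for 48 h in serum-free induction medium to 8 half-log concentrations, top 100 uM, in 0.5% DMSO. ABCG2 mRNA was measured by qRT-PCR, normalized to ACTB, GAPDH and POLR2A, with bidirectional fitting versus DMSO.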

[6] = read-out: ATP-citrate lyase (ACLY), ACLY (gene 47); assay: LTEA_HepaRG_ACLY: Life Technologies and Expression Analysis (LTEA) Assay for ATP-citrate lyase (ACLY) using HepaRG (AID 2283466)
Method in brief: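 Differentiated HepaRG cells exposed 48 h in serum-free induction medium to eight half-log concentrations up to 100 uM in 0.5% DMSO, duplicates. Transcript measured by Fluidigm TaqMan qRT-PCR, normalized to ACTB, GAPDH, POLR2A; bidirectional fit versus DMSO.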

[7] = read-out: Peroxisomal acyl-coenzyme A oxidase 1 (ACOX1) gene, ACOX1 (gene 51); assay: LTEA_HepaRG_ACOX1: Life Technologies and Expression Analysis (LTEA) Assay for Peroxisomal acyl-coenzyme A oxidase 1 (ACOX1) gene using HepaRG (AID 2283467)
Method in brief: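 HepaRG cells, plated 48 h then switched to serum-free induction medium, were exposed in duplicate for 48 h to 8-point half-log concentrations up to 100 uM in 0.5% DMSO. ACOX1 mRNA was measured by qRT-PCR, normalized to ACTB/GAPDH/POLR2A, and fitted bidirectionally versus DMSO.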

[8] = read-out: Alkaline Phosphatase, Placental (ALPP) gene, ALPP (gene 250); assay: LTEA_HepaRG_ALPP: Life Technologies and Expression Analysis (LTEA) Assay for Alkaline Phosphatase, Placental (ALPP) gene using HepaRG (AID 2283468)
Method in brief: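 ALPP transcript level, measured by qRT-PCR and normalized to three housekeeping genes (ACTB, GAPDH, POLR2A), after 48 h dosing of differentiated HepaRG in serum-free induction medium. Top concentration 100 uM with half-log dilutions (8 points, 0.5% DMSO, duplicates); bidirectional fitting relative to DMSO.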

[9] = read-out: Bcl-2 (BAD) gene, BAD (gene 572); assay: LTEA_HepaRG_BAD: Life Technologies and Expression Analysis (LTEA) Assay for Bcl-2 (BAD) gene using HepaRG (AID 2283469)
Method in brief: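 Differentiated HepaRG cells were exposed in duplicate in 0.5% DMSO for 48 h to eight-point half-log concentrations up to 100 uM. BAD mRNA was measured by Fluidigm TaqMan qRT-PCR, normalized to ACTB, GAPDH and POLR2A, and fitted bidirectionally against DMSO.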

[10] = read-out: Bcl-2 (BAX) gene, BAX (gene 581); assay: LTEA_HepaRG_BAX: Life Technologies and Expression Analysis (LTEA) Assay for Bcl-2 (BAX) gene using HepaRG (AID 2283470)
Method in brief: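 Differentiated HepaRG cells exposed 48 h in serum-free induction medium, eight half-log concentrations from 100 uM, in duplicate, 0.5% DMSO vehicle. BAX mRNA by TaqMan qRT-PCR, normalised to ACTB, GAPDH and POLR2A.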

[11] = read-out: adenosine kinase (ADK) gene, ADK (gene 132); assay: LTEA_HepaRG_ADK: Life Technologies and Expression Analysis (LTEA) Assay for adenosine kinase (ADK) gene using HepaRG (AID 2283471)
Method in brief: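 Differentiated HepaRG cells dosed 48 h in serum-free induction medium, 0.5% DMSO vehicle, eight half-log concentrations from 100 uM, in duplicate. ADK mRNA by TaqMan qRT-PCR normalised to ACTB, GAPDH, POLR2A; bidirectional fit versus DMSO.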

[12] = read-out: Alpha-fetoprotein (AFP) gene, AFP (gene 174); assay: LTEA_HepaRG_AFP: Life Technologies and Expression Analysis (LTEA) Assay for Alpha-fetoprotein (AFP) gene using HepaRG (AID 2283472)
Method in brief: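 Differentiated human HepaRG cells exposed 48 h in serum-free induction medium, 8-point half-log series from 100 uM in 0.5% DMSO, duplicate. AFP mRNA by qRT-PCR, normalized to ACTB, GAPDH, POLR2A; bidirectional fit vs DMSO.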

[13] = read-out: Apolipoprotein A-V (APOA5) gene, APOA5 (gene 116519); assay: LTEA_HepaRG_APOA5: Life Technologies and Expression Analysis (LTEA) Assay for Apolipoprotein A-V (APOA5) gene using HepaRG (AID 2283474)
Method in brief: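 APOA5 transcript levels were quantified by qRT-PCR, normalized to three housekeeping genes, after 48 h chemical treatment of HepaRG cells (8 points, 100 uM maximum, half-log steps, 0.5% DMSO). Curves fitted in both directions against vehicle.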

[14] = read-out: Apoptosis regulator Bcl-2 (Homo sapiens) (UniProt P10415); assay: LTEA_HepaRG_BCL2: Life Technologies and Expression Analysis (LTEA) Assay for Bcl-2 gene using HepaRG (AID 2283475)
Method in brief: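 Differentiated human HepaRG cells in serum-free induction medium exposed 48 h, in duplicate, to 8-point half-log series from 100 uM in 0.5% DMSO. BCL2 mRNA by qRT-PCR (TaqMan/Fluidigm), normalized to ACTB, GAPDH, POLR2A; bidirectional fit against DMSO.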

[15] = read-out: Bcl-2 (BID) gene, BID (gene 637); assay: LTEA_HepaRG_BID: Life Technologies and Expression Analysis (LTEA) Assay for Bcl-2 (BID) gene using HepaRG (AID 2283476)
Method in brief: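 Gene expression by qRT-PCR in HepaRG cells after 48 h exposure, duplicate wells, eight half-log concentrations topping at 100 uM in 0.5% DMSO. Normalized to ACTB, GAPDH, POLR2A; bidirectional fitting relative to DMSO.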

[16] = read-out: Caspase-3 (Homo sapiens) (UniProt P42574); assay: LTEA_HepaRG_CASP3: Life Technologies and Expression Analysis (LTEA) Assay for cysteine-aspartic acid protease (CASP3) using HepaRG (AID 2283477)
Method in brief: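 Expression of CASP3 was quantified by TaqMan qRT-PCR against three housekeeping genes (ACTB, GAPDH, POLR2A), bidirectionally versus 0.5% DMSO. HepaRG cultures received compounds in duplicate, top 100 uM with half-log steps, for 48 h in serum-free induction medium.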

[17] = read-out: Cytochrome P450 (CYP24A1), CYP24A1 (gene 1591); assay: LTEA_HepaRG_CYP24A1: Life Technologies and Expression Analysis (LTEA) Assay for Cytochrome P450 (CYP24A1) using HepaRG (AID 2283478)
Method in brief: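 mRNA of CYP24A1 quantified by TaqMan qRT-PCR (ACTB/GAPDH/POLR2A normalization) after 48 h chemical exposure of HepaRG cells, top concentration 100 uM, half-log steps, 0.5% DMSO vehicle, duplicates. Curves fitted bidirectionally against DMSO baseline.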

[18] = read-out: Cytochrome P450 (CYP1A2), CYP1A2 (gene 1544); assay: LTEA_HepaRG_CYP1A2: Life Technologies and Expression Analysis (LTEA) Assay for Cytochrome P450 (CYP1A2) using HepaRG (AID 2283479)
Method in brief: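 CYP1A2 transcript measured by TaqMan qRT-PCR against three housekeeping genes after 48-hour chemical exposure of HepaRG cells. Eight-point half-log series topping at 100 uM in 0.5% DMSO, duplicates; gain or loss fitted relative to vehicle.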

[19] = read-out: cysteine-aspartic acid protease (CASP8), CASP8 (gene 841); assay: LTEA_HepaRG_CASP8: Life Technologies and Expression Analysis (LTEA) Assay for cysteine-aspartic acid protease (CASP8) using HepaRG (AID 2283480)
Method in brief: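 Differentiated HepaRG cells in serum-free induction medium, 48 h exposure, eight-point half-log series from 100 uM in 0.5% DMSO, duplicates. CASP8 mRNA by qRT-PCR, normalized to ACTB, GAPDH, POLR2A; bidirectional fit versus DMSO.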

[20] = read-out: BCL2L11 (gene 10018); assay: LTEA_HepaRG_BCL2L11: Life Technologies and Expression Analysis (LTEA) Assay for Bcl-2 (BCL2L11) gene using HepaRG (AID 2283473)
Method in brief: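 BCL2L11 transcript levels are measured by Fluidigm qRT-PCR, normalized to three housekeeping genes. HepaRG cultures were plated 48 h, then treated 48 h with test chemical (top 100 uM, half-log, 0.5% DMSO vehicle); curves were fitted bidirectionally against DMSO.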

Measured: AC50

Sequence of Apoptosis regulator Bcl-2 (Homo sapiens) (P10415 whole entry, looked up): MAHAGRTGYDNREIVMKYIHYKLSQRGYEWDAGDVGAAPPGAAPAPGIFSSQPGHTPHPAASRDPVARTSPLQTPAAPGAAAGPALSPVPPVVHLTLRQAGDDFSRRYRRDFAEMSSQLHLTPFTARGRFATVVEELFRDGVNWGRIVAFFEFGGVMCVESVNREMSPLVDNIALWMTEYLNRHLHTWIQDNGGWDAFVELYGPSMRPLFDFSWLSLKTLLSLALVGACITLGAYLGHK
Sequence of Broad substrate specificity ATP-binding cassette transporter ABCG2 (Homo sapiens) (Q9UNQ0 whole entry, looked up): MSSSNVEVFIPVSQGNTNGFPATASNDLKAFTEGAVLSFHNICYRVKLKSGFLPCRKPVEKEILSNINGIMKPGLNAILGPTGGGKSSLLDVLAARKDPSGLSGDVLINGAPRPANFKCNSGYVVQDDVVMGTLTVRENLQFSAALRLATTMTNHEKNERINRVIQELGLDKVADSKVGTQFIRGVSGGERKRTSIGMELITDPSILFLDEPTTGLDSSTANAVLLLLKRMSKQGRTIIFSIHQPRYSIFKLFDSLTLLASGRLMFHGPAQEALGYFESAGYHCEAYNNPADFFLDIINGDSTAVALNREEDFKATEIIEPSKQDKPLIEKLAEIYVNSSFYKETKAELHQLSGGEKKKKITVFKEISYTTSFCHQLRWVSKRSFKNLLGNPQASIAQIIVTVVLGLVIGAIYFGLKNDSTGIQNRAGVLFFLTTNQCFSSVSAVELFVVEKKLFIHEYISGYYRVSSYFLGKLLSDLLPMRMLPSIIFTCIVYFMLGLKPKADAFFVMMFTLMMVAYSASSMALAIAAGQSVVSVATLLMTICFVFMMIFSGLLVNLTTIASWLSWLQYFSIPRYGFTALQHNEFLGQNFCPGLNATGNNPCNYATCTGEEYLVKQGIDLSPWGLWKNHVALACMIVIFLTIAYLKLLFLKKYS
Sequence of Caspase-3 (Homo sapiens) (P42574 whole entry, looked up): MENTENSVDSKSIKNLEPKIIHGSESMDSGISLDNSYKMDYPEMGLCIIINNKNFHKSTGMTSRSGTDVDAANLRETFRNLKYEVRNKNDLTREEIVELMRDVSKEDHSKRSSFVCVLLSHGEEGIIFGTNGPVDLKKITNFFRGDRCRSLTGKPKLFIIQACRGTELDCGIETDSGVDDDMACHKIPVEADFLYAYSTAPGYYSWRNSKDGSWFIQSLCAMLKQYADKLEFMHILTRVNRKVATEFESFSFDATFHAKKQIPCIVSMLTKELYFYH

COC(=O)c1ccccc1O
not listed: [20]
inactive: all other assays above

CCC(C)(C)C(=O)O[C@H]1C[C@@H](C)C=C2C=C[C@H](C)[C@H](CC[C@@H]3C[C@@H](O)CC(=O)O3)[C@H]21
active: [6] 13.5 µM
not listed: [3] | [17] | [18] | [19]
inactive: all other assays above

C1N2CN3CN1CN(C2)C3
active: [18] 68.7 µM
inactive: all other assays above

O=C(O)c1cc(N=Nc2ccc(S(=O)(=O)Nc3ccccn3)cc2)ccc1O
active: [18] 75.7 µM
inactive: all other assays above

C=CCCCCCCCCC(=O)O
active: [11] 0.00684 µM | [18] 50 µM
not listed: [3] | [19]
inactive: all other assays above

O=C(O)CCN(C1(C(=O)NO)CCCC1)S(=O)(=O)c1ccc(Oc2ccc(F)cc2)cc1
inactive: all assays above

CC[C@H]1OC(=O)[C@H](C)[C@@H](O[C@H]2C[C@@](C)(OC)[C@@H](O)[C@H](C)O2)[C@H](C)[C@@H](O[C@@H]2O[C@H](C)C[C@H](N(C)C)[C@H]2O)[C@](C)(O)C[C@@H](C)C(=O)[C@H](C)[C@@H](O)[C@]1(C)O
active: [18] 59.1 µM
not listed: [3] | [11]
inactive: all other assays above

COCCOc1cc2cc(C(=O)NC3CCN(C(C)C)CC3)n(CC(=O)Nc3ccc(Cl)cn3)c2cn1
active: [2] 45 µM | [4] 37.2 µM | [7] 39.4 µM | [12] 65 µM | [20] 15.2 µM | [13] 45 µM | [18] 2.12 µM
not listed: [3]
inactive: all other assays above

O=P(OC(CCl)CCl)(OC(CCl)CCl)OC(CCl)CCl
inactive: [1] | [2] | [4] | [7] | [9] | [16] | [17]
active: [5] 78.5 µM | [6] 75.9 µM | [8] 0.259 µM | [10] 84.5 µM | [11] 0.272 µM | [12] 15.8 µM | [20] 83.8 µM | [13] 50 µM | [14] 88.3 µM | [15] 0.232 µM | [18] 80 µM | [19] 0.209 µM
